# Assay results from PubChem BioAssay AID1159580 (chemical genetic matrix, 2015).
# “And” between values parts separate entries of the source, which are not always exact repeats. Equal values may be shown once. About 2,000 (36%) of roughly 5,500 compounds were called active. Not shown: some 18% with an inconclusive outcome. Some of the results follow. Values without a mark were called inactive. Cut-off read from the data, not from the text of the source: active = normalized growth mostly below about 0.91 (no sharp cut-off); inconclusive = no clear call, values can overlap the other calls; inactive = mostly above about 0.92.
# Assay: chemical genetic growth profiling, strain panel (AID 1159580);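 note: tested at 20 µM; growth read once vehicle control cultures reached saturation at 30 °C; 1 = growth at the plate median or of vehicle wells; lower values mean less growth of the strain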
# Settings: S. cerevisiae deletion strains, growth OD
smiles,measurement,setting,value
Nc1ncnc2c1ncn2C1O[C@H](COP(=O)(O)O)[C@@H](O)[C@H]1O (stereo partly specified),normalized growth,"locus YAL013W, strain DEP1, hits give low values",1.01
same,normalized growth,"locus YAL021C, strain ccr4, hits give low values",0.996
same,normalized growth,"locus YAL026C, strain drs2, hits give low values",1
same,normalized growth,"locus YAL030W, strain snc1, hits give low values",0.997
same,normalized growth,"locus YBL061C, strain skt5, hits give low values",0.999
same,normalized growth,"locus YBR009C, strain hhf1, hits give low values",0.95
same,normalized growth,"locus YBR021W, strain FUR4, hits give low values",1.01
same,normalized growth,"locus YBR023C, strain chs3, hits give low values",0.99
same,normalized growth,"locus YBR171W, strain sec66, hits give low values",1
same,normalized growth,"locus YBR229C, strain ROT2, hits give low values",1.01
same,normalized growth,"locus YBR231C, strain swc5, hits give low values",1.01
same,normalized growth,"locus YBR279W, strain paf1, hits give low values",0.999
same,normalized growth,"locus YCL011C, strain gbp2, hits give low values",0.991
same,normalized growth,"locus YCL016C, strain dcc1, hits give low values",0.982
same,normalized growth,"locus YCL029C, strain bik1, hits give low values",0.523 (active)
same,normalized growth,"locus YCL069W, strain vba3, hits give low values",0.996
same,normalized growth,"locus YCR088W, strain abp1, hits give low values",0.988
same,normalized growth,"locus YDL005C, strain med2, hits give low values",1.03
same,normalized growth,"locus YDL035C, strain GPR1, hits give low values",1.04
same,normalized growth,"locus YDL040C, strain nat1, hits give low values",1
same,normalized growth,"locus YDL074C, strain BRE1, hits give low values",1.03
same,normalized growth,"locus YDL101C, strain DUN1, hits give low values",1.01
same,normalized growth,"locus YDL134C, strain PPH21, hits give low values",1.02
same,normalized growth,"locus YDL185W, strain tfp1, hits give low values",0.992
same,normalized growth,"locus YDL192W, strain arf1, hits give low values",0.811 (active)
same,normalized growth,"locus YDR001C, strain nth1, hits give low values",0.997
same,normalized growth,"locus YDR069C, strain doa4, hits give low values",1.04
same,normalized growth,"locus YDR101C, strain arx1, hits give low values",0.589 (active)
same,normalized growth,"locus YDR137W, strain rgp1, hits give low values",1
same,normalized growth,"locus YDR150W, strain NUM1, hits give low values",1.02
same,normalized growth,"locus YDR159W, strain sac3, hits give low values",0.95
same,normalized growth,"locus YDR162C, strain NBP2, hits give low values",1.01
same,normalized growth,"locus YDR195W, strain ref2",1.01
same,normalized growth,"locus YDR297W, strain sur2, hits give low values",1.01
same,normalized growth,"locus YDR318W, strain mcm21, hits give low values",0.73 (active)
same,normalized growth,"locus YDR334W, strain swr1, hits give low values",1
same,normalized growth,"locus YDR335W, strain msn5, hits give low values",1
same,normalized growth,"locus YDR388W, hits give low values",0.209 (active)
same,normalized growth,"locus YDR392W, strain spt3, hits give low values",0.95
same,normalized growth,"locus YDR502C, strain sam2, hits give low values",0.632 (active)
same,normalized growth,"locus YEL003W, strain gim4, hits give low values",1
same,normalized growth,"locus YEL037C, strain rad23, hits give low values",0.993
same,normalized growth,"locus YEL061C, strain CIN8 (second series), hits give low values",1
same,normalized growth,"locus YEL061C, strain CIN8, hits give low values",1.01
same,normalized growth,"locus YER015W, strain faa2, hits give low values",0.987
same,normalized growth,"locus YER016W, strain bim1, hits give low values",0.97
same,normalized growth,"locus YER110C, hits give low values",0.798 (active)
same,normalized growth,"locus YER111C, strain swi4, hits give low values",0.991
same,normalized growth,"locus YER155C, strain BEM2 (second series), hits give low values",1.05
same,normalized growth,"locus YER155C, strain BEM2, hits give low values",1.01
same,normalized growth,"locus YER167W, strain BCK2, hits give low values",1.03
same,normalized growth,"locus YFR010W, strain ubp6, hits give low values",1.01
same,normalized growth,"locus YGL078C, strain dbp3, hits give low values",0.993
same,normalized growth,"locus YGL086W, strain mad1, hits give low values",0.74 (active)
same,normalized growth,"locus YGL167C, strain pmr1, hits give low values",1
same,normalized growth,"locus YGL173C, strain kem1, hits give low values",0.995
same,normalized growth,"locus YGL227W, strain vid30, hits give low values",1.01
same,normalized growth,"locus YGL240W, strain doc1, hits give low values",1.04
same,normalized growth,"locus YGL248W, strain PDE1, hits give low values",1.02
same,normalized growth,"locus YGL253W, strain hxk2, hits give low values",0.972
same,normalized growth,"locus YGR078C, strain PAC10, hits give low values",1.02
same,normalized growth,"locus YGR135W, strain pre9, hits give low values",0.776 (active)
same,normalized growth,"locus YGR229C, strain SMI1, hits give low values",1.03
same,normalized growth,"locus YGR252W, strain gcn5, hits give low values",0.987
same,normalized growth,"locus YHR013C, strain ard1, hits give low values",0.965
same,normalized growth,"locus YHR027C, strain rpn1, hits give low values",1
same,normalized growth,"locus YHR030C, strain SLT2, hits give low values",1.01
same,normalized growth,"locus YHR079C, strain IRE1 (second series), hits give low values",0.345 (active)
same,normalized growth,"locus YHR079C, strain IRE1, hits give low values",1.02
same,normalized growth,"locus YHR094C, strain hxt1, hits give low values",0.955
same,normalized growth,"locus YHR129C, strain ARP1, hits give low values",1.01
same,normalized growth,"locus YHR142W, strain chs7, hits give low values",1.01
same,normalized growth,"locus YHR200W, strain rpn10, hits give low values",0.911 (active)
same,normalized growth,"locus YIL066C, strain RNR3, hits give low values",1.03
same,normalized growth,"locus YIL073C, strain SPO22, hits give low values",1.03
same,normalized growth,"locus YIL125W, strain kgd1, hits give low values",0.999
same,normalized growth,"locus YIR030C, strain dcg1, hits give low values",0.648 (active)
same,normalized growth,"locus YJL092W, strain hpr5, hits give low values",1
same,normalized growth,"locus YJL095W, strain BCK1 (second series), hits give low values",0.996
same,normalized growth,"locus YJL095W, strain BCK1, hits give low values",0.99 and 0.989
same,normalized growth,"locus YJL115W, strain asf1, hits give low values",0.998
same,normalized growth,"locus YJL129C, strain trk1, hits give low values",1
same,normalized growth,"locus YJL134W, strain LCB3, hits give low values",1.01
same,normalized growth,"locus YJL154C, strain vps35, hits give low values",0.999
same,normalized growth,"locus YJL164C, strain tpk1, hits give low values",0.967
same,normalized growth,"locus YJL166W, strain qcr8, hits give low values",1.03
same,normalized growth,"locus YJL168C, strain set2, hits give low values",0.927 (active)
same,normalized growth,"locus YJL187C, strain SWE1 (second series), hits give low values",1.03
same,normalized growth,"locus YJL187C, strain SWE1, hits give low values",0.996
same,normalized growth,"locus YJR043C, strain POL32, hits give low values",1
same,normalized growth,"locus YJR066W, strain TOR1, hits give low values",0.965
